KDM5B inh: inhibitors of human KDM5B histone demethylase; Potency, µM (highest dose often 57.7 µM), most hits filed as inhibitors; 220,000 compounds, 2.6% hits; KDM5B demethylase, FDH-coupled NADH fluorescence (FDH is formaldehyde dehydrogenase); Q9UGL1; AID 1347165; active = well fitted inhibition curve with a large enough effect; note: 0% is about no effect; nearly all actives have a fitted effect of over 70% in size
Target sequence (Q9UGL1 whole entry, looked up): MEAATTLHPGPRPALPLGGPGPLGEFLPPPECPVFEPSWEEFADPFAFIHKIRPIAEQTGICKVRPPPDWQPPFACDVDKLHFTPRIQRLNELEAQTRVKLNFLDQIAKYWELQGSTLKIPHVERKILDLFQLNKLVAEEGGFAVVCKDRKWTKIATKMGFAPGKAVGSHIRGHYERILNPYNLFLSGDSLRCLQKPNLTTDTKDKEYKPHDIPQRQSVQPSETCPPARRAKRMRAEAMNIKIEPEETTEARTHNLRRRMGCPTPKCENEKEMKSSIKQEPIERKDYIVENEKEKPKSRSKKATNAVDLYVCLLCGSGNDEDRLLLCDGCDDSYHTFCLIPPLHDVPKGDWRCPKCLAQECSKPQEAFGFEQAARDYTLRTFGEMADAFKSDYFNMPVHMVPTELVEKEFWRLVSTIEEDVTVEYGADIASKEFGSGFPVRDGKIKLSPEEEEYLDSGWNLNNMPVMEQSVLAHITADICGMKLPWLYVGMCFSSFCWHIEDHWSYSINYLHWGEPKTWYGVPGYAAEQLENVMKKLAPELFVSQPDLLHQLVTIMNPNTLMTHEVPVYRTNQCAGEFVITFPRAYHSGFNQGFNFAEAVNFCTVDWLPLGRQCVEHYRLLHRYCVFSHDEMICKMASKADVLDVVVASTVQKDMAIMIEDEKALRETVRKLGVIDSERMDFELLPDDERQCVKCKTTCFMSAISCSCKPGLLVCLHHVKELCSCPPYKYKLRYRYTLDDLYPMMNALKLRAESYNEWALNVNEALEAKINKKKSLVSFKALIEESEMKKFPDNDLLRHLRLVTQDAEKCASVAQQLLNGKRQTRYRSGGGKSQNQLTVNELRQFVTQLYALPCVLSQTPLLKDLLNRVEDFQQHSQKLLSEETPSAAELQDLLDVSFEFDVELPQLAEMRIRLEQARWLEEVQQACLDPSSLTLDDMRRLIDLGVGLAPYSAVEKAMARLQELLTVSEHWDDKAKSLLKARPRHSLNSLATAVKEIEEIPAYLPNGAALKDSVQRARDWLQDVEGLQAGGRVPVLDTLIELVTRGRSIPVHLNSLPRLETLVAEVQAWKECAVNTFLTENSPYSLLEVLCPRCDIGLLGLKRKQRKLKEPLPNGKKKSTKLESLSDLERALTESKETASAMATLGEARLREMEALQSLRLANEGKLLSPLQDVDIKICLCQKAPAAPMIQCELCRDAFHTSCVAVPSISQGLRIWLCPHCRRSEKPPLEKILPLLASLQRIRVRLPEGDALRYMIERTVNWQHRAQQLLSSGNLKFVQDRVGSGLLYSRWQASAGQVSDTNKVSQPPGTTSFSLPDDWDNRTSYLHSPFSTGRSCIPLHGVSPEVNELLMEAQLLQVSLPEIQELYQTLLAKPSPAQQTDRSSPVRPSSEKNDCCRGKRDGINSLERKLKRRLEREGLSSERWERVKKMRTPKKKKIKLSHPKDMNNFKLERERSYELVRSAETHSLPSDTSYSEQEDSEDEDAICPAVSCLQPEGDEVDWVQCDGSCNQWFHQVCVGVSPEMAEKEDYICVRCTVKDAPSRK
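Inhibition is measured as reduced NADH fluorescence generation from FDH coupling to formaldehyde release. Truncated KDM5BΔAP at 200 nM final acts on H3K4me3 peptide (12.5 µM in substrate mix) in pH 7.5 HEPES buffer with Tween-20, 30 min, room temperature.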
* hit, by the source's call; i = inactive. Not all results are given here. Potency is the fitted concentration of half-maximal effect.

SMILES	KDM5B inh
Cc1ccc(S(=O)(=O)N2CCCCC2)cc1NC(=O)c1nn(C(C)C)c(=O)c2ccccc12	i
O=C(/C=C/Sc1ccccc1)Nc1ccccc1	i
CC(C)OCc1ccccc1CNS(=O)(=O)c1cc(F)cc(F)c1	i
CN1CCCN(C(=O)CCC[C@@H]2[C@H]3CCCN4CCC[C@@H](CN2Cc2ccccc2)[C@@H]34)CC1	i
Cc1cccc(-c2nocc2CCC(=O)NC2CCN(Cc3ccccc3)CC2)c1	i
N#Cc1nc(-c2ccc([N+](=O)[O-])cc2)oc1NC1CC1	i
CN(C)C[C@H]1O[C@@H](CO)[C@@H](O)[C@H]1N1CCN(c2ncccn2)CC1	i
CNS(=O)(=O)c1cc(-c2c(C)nn3c2NC(=O)CCC3=O)ccc1C	i
CC(C)CN1C(=O)c2cccn2CC1CNC(=O)c1cccs1 (stereo unspecified)	i
COc1ccc(C(=O)N[C@@H]2C(=O)Nc3c(c(C)nn3C)[C@H]2c2ccc3c(c2)OCCO3)cc1OC	i
Cc1sc(NC(=O)c2ccc(Cl)c(S(=O)(=O)N3CCOCC3)c2)nc1-c1ccc(F)cc1	i
COC(=O)NC(NC(=O)OC)C(Cl)Cl	i
COc1ccc(-c2nc3sc(CCNC(=O)c4cccc(C(F)(F)F)c4)c(C)n3n2)cc1	i
Cc1cccc(NC(=O)C2CCCN(C(=O)Nc3ccc(F)cc3)C2)c1 (stereo unspecified)	i
CN(CCCNC(=O)c1ccncc1)CC(F)(F)F	i

Source: PubChem BioAssay (National Center for Advancing Translational Sciences (NCATS))
